# In PubChem BioAssay AID865 (The Scripps Research Institute Molecular Screening Center, 2007):
# The list shows a part of the results. Unmarked numbers belong to inactive results.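 The calls were made as follows: active = activation above the screen-wide mean activation plus 3 SD (cut at about 8% in these data); inactive = the rest.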
# Experiment: nonspecific BLA reporter activation – CHO NFAT-bla cells, FRET readout, counter-screen for GALR2 agonist project, confirmation (AID 865);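 also: 0% = DMSO with PBS wells and 100% = thapsigargin positive control wells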
# Details: beta-lactamase FRET activation, at 5.6 µM, hits give high values
smiles,measurement,value
Cc1cccc(N2C(=O)NC(=O)/C(=C\c3cnn(-c4ccccc4)c3)C2=O)c1,activation,0.39%
